Source: PubChem BioAssay (NCATS)
Results filed as inconclusive are left out. Activity calls are given as the source filed them. Calls follow the shape of the dose curve; as a rule, active = well fitted curve in the direction sought with a large enough effect; inconclusive = small, poorly fitted or top-dose-only effect, or another doubt; inactive = no such curve, though single readings can be large; an effect the other way counts as inactive or inconclusive.

Experiments:
[1] = test system: Zika virus NS2B-NS3 protease (linked construct); test: Primary screen NINDS Rhodamine qHTS for Zika virus inhibitors (AID 1347160); also: nearly all actives have a fitted effect of over 55% in size; as to activity change, negative = inhibition: % is scaled to controls: 0 for no effect and ±100 for the full control effect
Procedure, shortened: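 Rhodamine110-peptide cleavage (1.5 µM substrate) by 25 nM linked NS2B-NS3 enzyme at pH 8.0 (Tris, Tween 20), after 15 min RT preincubation with compounds; 15-min fluorescence change normalized to controls and Hill-fitted.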

[2] = molecular target: Calcium and integrin-binding protein 1 (Homo sapiens) (UniProt Q99828); test: Primary qHTS for Identification of Calcium Integrin Binding Protein 1 (CIB1) Competitor (AID 1508620);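 also: GST tagged CIB1 binding a fluorescein labelled alphaIIb integrin peptide tracer; top concentration of the series differs between compounds; % is scaled to controls: 0 for no effect and ±100 for the full control effect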
Sequence of Calcium and integrin-binding protein 1 (Homo sapiens) (Q99828 whole entry, looked up): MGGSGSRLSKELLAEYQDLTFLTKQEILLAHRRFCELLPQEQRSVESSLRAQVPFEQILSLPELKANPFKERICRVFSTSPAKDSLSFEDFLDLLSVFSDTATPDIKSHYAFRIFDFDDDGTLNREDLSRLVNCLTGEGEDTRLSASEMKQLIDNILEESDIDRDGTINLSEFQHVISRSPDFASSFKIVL
Procedure, shortened: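 CIB1-GST (1 uM final) and compound incubated 15 min at room temperature before adding FITC-alphaIIb peptide tracer (100 nM final). Competition for binding read by fluorescence polarization (ex 480, em 540) after another 15 min at room temperature.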

[3] = Primary qHTS for inhibitors of nuclear receptor binding SET domain protein 2 (NSD2) in an isogenic RCH-ACV NSD2 p.E1099K mutant (9B) (AID 1645876); also: nearly all actives have a fitted effect of over 70% in size; also: potency is read from the fitted curve at half-maximal effect
[4] = molecular target: Glutathione peroxidase 1 (Homo sapiens) (UniProt P07203); test: Primary qHTS Assay for Inhibitors of Recombinant Selenoprotein Glutathione Peroxidase 1 (GPX1) (AID 1845191); also: nearly all actives have a fitted effect of over 65% in size; as to activity, negative = inhibition: % is scaled to controls: 0 for no effect and ±100 for the full control effect
Sequence of Glutathione peroxidase 1 (Homo sapiens) (P07203 whole entry, looked up): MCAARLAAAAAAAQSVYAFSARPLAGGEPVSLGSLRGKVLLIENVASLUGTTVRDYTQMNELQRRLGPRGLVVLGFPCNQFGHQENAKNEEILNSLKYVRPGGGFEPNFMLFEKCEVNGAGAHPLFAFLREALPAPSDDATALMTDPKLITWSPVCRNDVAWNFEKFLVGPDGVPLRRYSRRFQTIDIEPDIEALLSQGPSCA
Procedure, shortened: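 NADPH consumption tracked by fluorescence at 340/450 nm between t=0 and t=15 min, room temperature. Final mix: 10 nM GPX1, 100 nM glutathione reductase, 1 mM GSH, 0.5 mM NADPH, 0.5 mM cumene hydroperoxide, 0.01% BSA; 30 min compound–enzyme preincubation.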

[5] = molecular target: Phospholipid hydroperoxide glutathione peroxidase GPX4 (Homo sapiens) (UniProt P36969); test: Primary qHTS Assay for Inhibitors of Recombinant Selenoprotein Glutathione Peroxidase 4 (GPX4) (AID 1845192); also: nearly all actives have a fitted effect of over 65% in size; as to activity change, negative = inhibition: % is scaled to controls: 0 for no effect and ±100 for the full control effect
Sequence of Phospholipid hydroperoxide glutathione peroxidase GPX4 (Homo sapiens) (P36969 whole entry, looked up): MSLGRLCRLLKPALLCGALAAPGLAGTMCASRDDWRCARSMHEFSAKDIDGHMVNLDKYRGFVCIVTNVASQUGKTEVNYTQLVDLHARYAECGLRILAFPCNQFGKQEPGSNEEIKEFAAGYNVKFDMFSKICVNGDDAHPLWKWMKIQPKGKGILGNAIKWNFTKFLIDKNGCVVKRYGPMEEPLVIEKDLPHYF
Procedure, shortened: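 NADPH consumption followed by fluorescence at 340/450 nm, t=0 and after 15 min at room temperature. Reaction started with cumene hydroperoxide (0.5 mM final) after 30 min compound–GPX4 preincubation; final 200 nM GPX4, 100 nM GR, 1 mM GSH, 0.5 mM NADPH.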

[6] = molecular target: Luciferin 4-monooxygenase (Photinus pyralis) (UniProt P08659); test: Primary firefly luciferase (FLuc) qHTS assay for identification of artifact compounds. (AID 1845220); conditions: outcome: dose series up to 54.1 µM unless noted; also: nearly all actives have a fitted effect of over 60% in size;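 as to activity change, negative = inhibition: plate controls were DMSO vehicle for no effect and no enzyme for full effect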
Procedure, shortened: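 Compounds sat 15 min at room temperature with 10 uM luciferin and 10 uM ATP (pH 7.6 Tris acetate). Firefly luciferase (10 nM final) was then added, and luminescence was read 5 min later. Data normalized to no-enzyme and DMSO controls were Hill-fitted.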

[7] = test system: Nanoluciferase (engineered Oplophorus gracilirostris luciferase); test: Primary Nanoluciferase (NLuc) qHTS assay for identification of artifact compounds. (AID 1845222);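 also: 0% = DMSO and -100% = no enzyme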
Procedure, shortened: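 Luminescence from secreted NLuc (filtered, 1:55-diluted S16 cell medium) read 5 min after Nano-Glo substrate; compounds preincubated 15 min, RT. Hill fits of inhibition normalized to DMSO and no-enzyme.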

CRL-7250 = normal cell line; test: Cytotoxic Profiling of Annotated Libraries Using Quantitative High-Throughput Screening (AID 1296008); conditions: Five cell lines viability, CellTiter-Glo ATP luminescence, 48-72 h; max response: stronger effect = lower value; also: nearly all actives have a fitted effect of over 60% in size; also: potency is read from the fitted curve at half-maximal effect
Procedure, shortened: (§1)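 Cytotoxicity was measured as CellTiter-Glo ATP luminescence, read after 10 min at room temperature. Compound treatment of the cells lasted 48 or 72 hr at 37 degrees Celsius in a qHTS format.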

HEK293 = test: as above; conditions: Five cell lines viability, CellTiter-Glo ATP luminescence, 48-72 h; max response: stronger effect = lower value
Procedure, shortened: as §1

HaCat = test: as above; conditions: Five cell lines viability, CellTiter-Glo ATP luminescence, 48-72 h; max response: stronger effect = lower value
Procedure, shortened: as §1

KB-3-1 = test: as above; conditions: Five cell lines viability, CellTiter-Glo ATP luminescence, 48-72 h; max response: stronger effect = lower value
Procedure, shortened: as §1

C33A = test: Primary qHTS to identify gynecologic anti-cancer compounds using libraries of approved drugs and bioactive compounds (AID 1345084); conditions: Gynecologic cancer cell panel viability, ATPlite luminescence, 48 h; series mostly up to 57.5 µM; also: nearly all actives have a fitted effect of over 55% in size; also: potency is read from the fitted curve at half-maximal effect
Procedure, shortened: (§2)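 Luminescence from the ATPlite ATP-monitoring reagent indicates viable cell number; lower signal means cytotoxicity. Cells received compound 16 h after seeding and were exposed for 48 h across five concentrations.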

CASKI = test: as above; conditions: Gynecologic cancer cell panel viability, ATPlite luminescence, 48 h; series mostly up to 57.5 µM
Procedure, shortened: as §2

Es-2 = test: as above; conditions: Gynecologic cancer cell panel viability, ATPlite luminescence, 48 h; series mostly up to 57.5 µM
Procedure, shortened: as §2

Hek293T = test: as above; conditions: Gynecologic cancer cell panel viability, ATPlite luminescence, 48 h, control line for the selectivity index; series mostly up to 57.5 µM
Procedure, shortened: as §2

OV90 = test: as above; conditions: Gynecologic cancer cell panel viability, ATPlite luminescence, 48 h; series mostly up to 57.5 µM
Procedure, shortened: as §2

PA-1 = test: as above; conditions: Gynecologic cancer cell panel viability, ATPlite luminescence, 48 h; series mostly up to 57.5 µM
Procedure, shortened: as §2

[8] = Primary fluorescence-based thiol-reactive (MSTI) qHTS assay for identification of artifact compounds. (AID 1845221); also: nearly all actives have a fitted effect of over 65% in size; also: potency is read from the fitted curve at half-maximal effect;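 as to activity change, negative = thiol reactive: thiol-reactive compounds lower the probe fluorescence signal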
Procedure, shortened: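 Compounds were incubated 1 h at room temperature in the dark with the MSTI probe (4 uM) in PBS pH 7.4, 2% DMSO. Signals were normalized between Acetyl-MSTI and MSTI.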

Tov-21-G = test: Primary qHTS to identify gynecologic anti-cancer compounds using libraries of approved drugs and bioactive compounds (AID 1345084); conditions: Gynecologic cancer cell panel viability, ATPlite luminescence, 48 h; series mostly up to 57.5 µM; also: nearly all actives have a fitted effect of over 55% in size; also: potency is read from the fitted curve at half-maximal effect
Procedure, shortened: as §2

Tov112D = test: as above; conditions: Gynecologic cancer cell panel viability, ATPlite luminescence, 48 h; series mostly up to 57.5 µM
Procedure, shortened: as §2

CC[C@H]1C[C@@H]2CC[C@@H](O2)[C@@H](C)C(=O)O[C@H](CC)C[C@H]2CC[C@H](O2)[C@H](C)C(=O)O[C@@H](C)C[C@@H]2CC[C@@H](O2)[C@@H](C)C(=O)O[C@H](CC)C[C@H]2CC[C@H](O2)[C@H](C)C(=O)O1
active: Potency [3] 10.8 nM | Potency (CRL-7250) 385 nM | Potency (HEK293) 21.7 nM | Potency (HaCat) 68.5 nM | Potency (KB-3-1) 15.3 nM | Potency (C33A) 224 nM | Potency (CASKI) 447 nM | Potency (Es-2) 501 nM | Potency (Hek293T) 355 nM | Potency (OV90) 89.1 nM | Potency (PA-1) 178 nM
inactive: Potency [1] | Potency [2] | Potency [4] | Potency [5] | outcome [6] | Potency [7]

CO[C@H]1[C@@H](O)[C@@H](C)O[C@@H](O[C@@H]2C=C3C(OC(C)=O)CC4(O)C(CC[C@]5(C)[C@@H](C6=CC(=O)OC6)CC[C@]45O)[C@@]3(C)CC2)[C@@H]1O (some centres undefined)
inactive: Potency [1] | Potency [2] | Potency [4] | Potency [5] | outcome [6] inactive [at 25.7 µM] | Potency [8] | Potency [7]
active: Potency [3] 48.3 nM | Potency (CRL-7250) 137 nM | Potency (HEK293) 86.2 nM | Potency (HaCat) 2430 nM | Potency (KB-3-1) 385 nM | Potency (C33A) 178 nM | Potency (CASKI) 2820 nM | Potency (Es-2) 447 nM | Potency (Hek293T) 251 nM | Potency (OV90) 2510 nM | Potency (PA-1) 316 nM | Potency (Tov-21-G) 282 nM | Potency (Tov112D) 100 nM

COc1cc(O)c2c(c1)/C=C/C[C@@H](O)[C@@H](O)C(=O)CCC[C@H](C)OC2=O
inactive: Potency [1] | Potency [2] | Potency [4] | Potency [5] | outcome [6] | Potency [8] | Potency [7] | max response (HEK293) 0.301% | max response (HaCat) -18.3% | max response (KB-3-1) 5.8% | Potency (C33A) | Potency (CASKI) | Potency (Es-2) | Potency (Hek293T) | Potency (OV90) | Potency (PA-1) | Potency (Tov-21-G) | Potency (Tov112D)
active: Potency (CRL-7250) 14300 nM

COC1CC(O[C@H]2CC[C@]3(C=O)C4CC[C@]5(C)[C@@H](C6=CC(=O)OC6)CC[C@]5(O)[C@@H]4CC[C@@H]3C2)OC(C)C1O[C@@H]1O[C@H](CO)[C@@H](O[C@@H]2O[C@H](CO)[C@@H](O)[C@H](O)[C@H]2O)[C@H](O)[C@H]1O (some centres undefined)
inactive: Potency [1] | Potency [2] | Potency [4] | Potency [5] | activity change, negative = inhibition [6] 0.154% [at 11.6 µM] | activity change, negative = thiol reactive [8] -23.5% [at 11.5 µM] | activity, negative = inhibition [7] 1.46% [at 11.6 µM]
active: Potency [3] 77.4 nM | Potency (CRL-7250) 123 nM | Potency (HEK293) 219 nM | Potency (HaCat) 873 nM | Potency (KB-3-1) 174 nM | Potency (C33A) 178 nM | Potency (Es-2) 398 nM | Potency (Hek293T) 447 nM | Potency (OV90) 1580 nM | Potency (PA-1) 447 nM | Potency (Tov-21-G) 224 nM | Potency (Tov112D) 112 nM

C[C@]12CC[C@H]3[C@@H](CCC4=C/C(=N/OCC(=O)O)CC[C@@]43C)[C@@H]1CC[C@@H]2O
inactive: Potency [1] | Potency [3] | Potency [4] | Potency [5] | outcome [6] | Potency [8] | Potency [7] | max response (CRL-7250) -2.05% | max response (HEK293) -5.05% | max response (HaCat) -24.1% | outcome (KB-3-1) | Potency (C33A) | Potency (CASKI) | Potency (Es-2) | Potency (Hek293T) | Potency (OV90) | Potency (PA-1) | Potency (Tov-21-G) | Potency (Tov112D)

CC1=CC(=O)[C@@H](O)[C@]2(C)C3[C@@H](O)[C@@H]4OC(=O)[C@@H]([C@H]4C)[C@]3(C)C(=O)C[C@@H]12 (some centres undefined)
active: Potency [3] 2260 nM | Potency (CRL-7250) 3210 nM | Potency (HEK293) 2860 nM | Potency (HaCat) 11400 nM | Potency (KB-3-1) 4530 nM | Potency (Es-2) 8910 nM | Potency (PA-1) 2820 nM
inactive: Potency [1] | Potency [2] | Potency [4] | Potency [5] | outcome [6] | Potency [8] | Potency [7]

CNc1ccc2oc(C[C@H]3O[C@@]4(CC[C@H]3C)O[C@H](C(C)C(=O)c3ccc[nH]3)[C@H](C)C[C@H]4C)nc2c1C(=O)O (some centres undefined)
active: Potency [3] 16300 nM | Potency [8] 2380 nM | Potency (CRL-7250) 5800 nM | Potency (HEK293) 1300 nM | Potency (HaCat) 7310 nM | Potency (KB-3-1) 2310 nM | Potency (C33A) 11200 nM | Potency (Es-2) 10000 nM | Potency (Hek293T) 8910 nM | Potency (OV90) 12600 nM | Potency (PA-1) 4470 nM | Potency (Tov-21-G) 11200 nM
inactive: Potency [1] | Potency [2] | Potency [5] | outcome [6] | Potency [7]

CC[C@@H]1C[C@H]2CC[C@H](O2)[C@H](C)C(=O)O[C@@H](C)C[C@@H]2CC[C@@H](O2)[C@@H](C)C(=O)O[C@H](CC)C[C@H]2CC[C@H](O2)[C@H](C)C(=O)O[C@@H](C)C[C@@H]2CC[C@@H](O2)[C@@H](C)C(=O)O1
inactive: Potency [1] | Potency [2] | Potency [4] | Potency [5] | outcome [6] inactive [at 25.7 µM] | Potency [7]
active: Potency [3] 19.2 nM | Potency (CRL-7250) 385 nM | Potency (HEK293) 54.4 nM | Potency (HaCat) 1530 nM | Potency (KB-3-1) 38.5 nM | Potency (C33A) 316 nM | Potency (CASKI) 447 nM | Potency (Es-2) 708 nM | Potency (Hek293T) 631 nM | Potency (OV90) 398 nM | Potency (PA-1) 355 nM | Potency (Tov-21-G) 794 nM | Potency (Tov112D) 562 nM

CNC(=O)c1cc(C#N)cc(C)c1NC(=O)c1cc(Br)nn1-c1ncccc1Cl
active: Potency (HEK293) 13000 nM
inactive: Potency [1] | Potency [3] | Potency [4] | Potency [5] | outcome [6] | Potency [8] | Potency [7] | max response (CRL-7250) 0.534% | max response (HaCat) -17.6% | max response (KB-3-1) -25.7% | Potency (C33A) | Potency (CASKI) | Potency (Es-2) | Potency (Hek293T) | Potency (OV90) | Potency (PA-1) | Potency (Tov-21-G) | Potency (Tov112D)

CC(=O)N1N=C(c2ccc(N)cc2)c2cc3c(cc2C[C@H]1C)OCO3
inactive: Potency [1] | Potency [4] | outcome [6] | Potency [7] | max response (CRL-7250) -0.992% | max response (HEK293) -4.81% | max response (HaCat) -4.11% | max response (KB-3-1) 6.29% | Potency (C33A) | Potency (CASKI) | Potency (Es-2) | Potency (Hek293T) | Potency (OV90) | Potency (PA-1) | Potency (Tov-21-G) | Potency (Tov112D)
